Screens from PubChem.
Rows were chosen to be rich in hits. Some 2.4% of all compounds tested hit in one or more screens of this group.
FEN1 inhibitor: qHTS Assay for the Inhibitors of Human Flap endonuclease 1 (FEN1); hit rate 0.35% among 390,000; Recombinant FEN1 flap cleavage, fluorescence, 15 min; Potency, µM (titrated, usually from 114 µM), for inactives: at the highest dose activity change, negative = inhibition, usual class: inhibitors; note: % is set by controls: 0 for no effect and ±100 for the full control effect; nearly all actives have a fitted effect of over 65% in size
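Reaction started by adding substrate (50 nM final) to 10 nM enzyme after 15 min room-temperature compound preincubation. Reads at 0 and 15 min, with data normalized and fitted to a four-parameter Hill equation.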
Pol iota inh: qHTS for Inhibitors of Polymerase Iota. hit rate 1% among 390,000. DNA polymerase iota (Homo sapiens), Q9UNA4. Pol iota fluorescent replication assay, 10 min. Potency, µM (top dose mostly 115 µM), without a hit: top-dose activity, negative = inhibition, hits mostly inhibitors
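Fluorescent replication assay read twice, at 0 min and 10 min after adding 50 nM (final) substrate. Enzyme (10 nM) and compounds were first incubated 15 min at room temperature; enzyme-free buffer wells were negative controls.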
Pol beta inh: qHTS Assay for Inhibitors of DNA Polymerase Beta; P06746; Pol beta primer extension/strand displacement, fluorescence kinetic; Potency, µM (titrated, usually from 114 µM), for the others: at the highest dose activity change, negative = inhibition, actives largely listed as inhibitors; hit rate 1.3% among 340,000; AID 485314, 2010; note: % is set by controls: 0 for no effect and ±100 for the full control effect
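Human Pol beta at 10 nM; strand-displacement substrate 50 nM final. Compound exposure 15 min at room temperature before start, reaction 10 min at room temperature.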
POLH inh: qHTS for Inhibitors of Polymerase Eta. DNA polymerase eta (Homo sapiens), Q9Y253. recombinant Pol eta, fluorescent DNA replication assay. Potency, µM (series often up to 114 µM), inactives show at the top dose activity change, negative = inhibition, actives largely listed as inhibitors. hit rate 1.2% among 390,000. AID 588591, 2011; note: % is set by controls: 0 for no effect and ±100 for the full control effect
Target sequence (Q9Y253 whole entry, looked up): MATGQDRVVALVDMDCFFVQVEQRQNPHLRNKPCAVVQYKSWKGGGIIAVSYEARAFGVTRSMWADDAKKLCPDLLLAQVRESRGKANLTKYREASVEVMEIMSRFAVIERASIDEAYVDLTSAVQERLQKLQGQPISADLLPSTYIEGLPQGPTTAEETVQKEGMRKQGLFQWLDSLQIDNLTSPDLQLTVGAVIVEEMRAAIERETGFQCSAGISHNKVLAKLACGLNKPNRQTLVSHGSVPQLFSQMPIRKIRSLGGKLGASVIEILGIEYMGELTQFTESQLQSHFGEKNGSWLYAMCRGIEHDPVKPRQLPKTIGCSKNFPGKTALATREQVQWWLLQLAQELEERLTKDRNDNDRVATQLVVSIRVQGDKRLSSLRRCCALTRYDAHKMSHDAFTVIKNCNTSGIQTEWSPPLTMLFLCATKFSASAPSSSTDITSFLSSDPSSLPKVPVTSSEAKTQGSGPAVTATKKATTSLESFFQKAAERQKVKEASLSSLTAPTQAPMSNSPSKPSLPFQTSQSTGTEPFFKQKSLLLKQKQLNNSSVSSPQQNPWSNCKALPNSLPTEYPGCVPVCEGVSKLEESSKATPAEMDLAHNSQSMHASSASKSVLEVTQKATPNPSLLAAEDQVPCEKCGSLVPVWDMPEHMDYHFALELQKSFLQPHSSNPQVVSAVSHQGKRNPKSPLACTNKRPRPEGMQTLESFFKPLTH
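Fluorescent replication assay: 50 nM final substrate added after a 15 min room-temperature compound preincubation with 10 nM enzyme. Signal taken at 0 min and again at 10 min.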
POLK inh: qHTS for Inhibitors of Polymerase Kappa; DNA polymerase kappa (Homo sapiens), Q9UBT6; purified Pol kappa, fluorescent DNA synthesis assay, 10 min; Potency, µM (top dose mostly 107 µM), for inactives: top-dose activity, negative = inhibition, most hits filed as inhibitors; hit rate 0.53% among 400,000; note: % is set by controls: 0 for no effect and ±100 for the full control effect
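50 nM final substrate added after 15 min RT preincubation of 10 nM Pol kappa with compound; fluorescence read at 0 and 10 min.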
WRN helicase inh: qHTS for Inhibitors of WRN Helicase; Potency, µM (series often up to 114 µM), for the others: at the top dose activity change, negative = inhibition, most hits filed as inhibitors; WRN helicase unwinding, fluorescent forked duplex, kinetic; Bifunctional 3'-5' exonuclease/ATP-dependent helicase WRN (Homo sapiens), Q14191; hit rate 0.46% among 360,000; AID 651768, 2012; note: % is set by controls: 0 for no effect and ±100 for the full control effect; nearly all actives have a fitted effect of over 55% in size
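Kinetic red-fluorescence monitoring (525/598 nm) tracks WRN helicase activity after 100 nM fluorophore-quencher forked duplex and 2 mM ATP are added to 20 nM enzyme pretreated 15 min at room temperature with compound.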
An asterisk follows results filed as active; ? = inconclusive; . = no result shown; [ ] = remark or other dose. Calls come from the whole dose curve; as a rule, active = well fitted curve in the direction sought with a large enough effect; inconclusive = small, poorly fitted or top-dose-only effect, or another doubt; inactive = no such curve, though single readings can be large; an effect the other way counts as inactive or inconclusive. Potency is the fitted concentration of half-maximal effect.

SMILES | FEN1 inhibitor | Pol iota inh | Pol beta inh | POLH inh | POLK inh | WRN helicase inh
CCOc1ccc(NC(=O)CN2C(=O)c3ccccc3Sc3ccc(C(=O)OC)cc32)cc1 | -1% | 4% | 79µM* | ? | -1%[60.1 µM] | .
CCOc1cc2c3c(c1)C(C)=CC(C)(C)N3C(=O)C2=O | -18% | 28% | 0% | -9% | 7% | 2%
COc1ccc(S(=O)(=O)N(CCc2ccccc2)CC(=O)Nc2cc(Cl)ccc2C)cc1 | ? | 89µM* | -26% | -24% | ? | .
COc1ccc(NC(=O)c2ccc3c(SCC(=O)O)c4c(nc3c2)CCCC4)cc1Cl | . | . | -27% | . | . | .
c1csc(Cc2nn3c(-c4ccncc4)nnc3s2)c1 | ? | 20µM* | 32µM* | ? | 40µM* | ?
CCOc1ccc(NS(=O)(=O)c2ccc3[nH]cc(C(=O)N(CC)CC)c(=O)c3c2)cc1 | -2% | ? | 7% | 20µM* | -2% | -14%[57.1 µM]
COc1cc2c(cc1OC)C1O[C@](CCCCN3C(=O)c4ccccc4C3=O)(C2)Oc2c1c(=O)oc1ccc(F)cc21 | . | . | 3.5µM* | . | . | .
CCN(CC)S(=O)(=O)c1cc(NC(=O)c2ccc(Br)s2)ccc1C | -20% | 6% | -2% | 0% | -7% | -9%
COC(=O)c1c(NC(=O)/C=C/C(=O)O)sc(C)c1-c1ccc(C(C)C)cc1 | -1% | 21% | -5% | 79µM* | -17% | 10%
CCOC(=O)CCC(=O)O[C@H]1C(O[C@@H]2C(C)[C@H](O[C@H]3C[C@@](C)(OC)C(O)C(C)O3)C(C)C(=O)OC(CC)[C@@](C)(O)C(O)[C@H](C)C(=O)C(C)C[C@]2(C)O)OC(C)CC1N(C)C (some centres not stated) | . | . | . | . | -6%[60.1 µM] | .
O=c1oc2cc(O)ccc2c2oc3cc(O)ccc3c12 | 40µM* | ? | 35µM* | ? | ? | ?
COC(=O)CN1C(=O)[C@@H]2[C@H](C1=O)[C@@H]1CC(C(=O)OC)=C[C@@H](C(=O)OC)C3C1=C(C(=O)[C@]3(C)NC(=O)c1ccccc1)[C@@H]2C (some centres not stated) | 15% | 10% | . | . | -4% | .
O=C(NCc1ccccc1)c1ccc(OC2CSC2)cc1 | -2% | -9% | -22% | -7% | -14% | 4%
CN(Cc1ccccc1)C(=O)COC(=O)/C=C/c1ccco1 | -11% | ? | 14µM* | ? | ? | -13%
COc1cccc(=O)c2c(C)n(CC(=O)c3ccccc3)c(C)c12 | -14% | ? | 22µM* | ? | -27% | -13%
Cc1ccc(CNC(=O)c2c(-c3cccc(Br)c3)noc2C)o1 | -16% | -25% | 6% | 2% | 1%[60.1 µM] | .
O=C(CCc1nc2sc3c(c2c(=O)[nH]1)CCCC3)N1CCN(c2ccccc2)CC1 | -9% | 45µM* | . | 79µM* | ? | -2%[11.6 µM]
Cc1ccc(C2C(C#N)=C(N)Oc3n[nH]c(-c4cccnc4)c32)o1 (configuration not stated) | 0% | 28µM* | 9% | -9% | 7% | 2%
Cc1cc(/C=C2/C(=N)N3C(=NC2=O)SN=C3S(C)(=O)=O)c(C)n1-c1ccccc1F | -9% | ? | 5% | 79µM* | -13% | -12%[57.1 µM]
CCCSc1nc2sc3c(c2c(=O)[nH]1)CC(C)CC3 (configuration not stated) | 13% | 30% | 5% | -17% | 1% | 5%
CCNc1nc(NC(C)C)nc(Nn2cnnc2)n1 | -12% | 118% | 35µM* | -9% | 10% | 1%
O=C(NC1CCCC1)c1sc(=S)n2c1[nH]c(=O)c1ccccc12 | ? | ? | ? | 56µM* | -24% | -30%
Cc1cccc2sc(NC(=O)C3CCCO3)nc12 (configuration not stated) | -1% | -6% | 0% | 0% | -5% | -3%
O=C(CNC(=O)c1cc(Cl)nc2ccccc12)Nc1ccccc1Br | 6% | 22% | . | -2% | -14% | 4%
COc1cc(CCc2ccccc2)c(C(=O)O)c(O)c1CC=C(C)C | ? | -2% | . | 0% | -21% | -16%
SMILES | FEN1 inhibitor | Pol iota inh | Pol beta inh | POLH inh | POLK inh | WRN helicase inh
O=C(/N=C1\NC(=O)C(F)(C(F)(F)F)S1)NC1CCCCC1 (configuration not stated) | 1% | ? | -29% | 6% | -8% | 50µM*
COc1cc(/C=N\NC(=O)c2ccc(-c3ccccc3)cc2)cc(Br)c1O | ? | ? | 40µM* | ? | -39% | -29%
Cc1ccc(-c2nc(CCNC(=O)C(=O)Nc3ccc(C)c(Cl)c3)cs2)cc1 | 16% | 21% | -11% | -10% | -2%[60.1 µM] | .
O=C(COC(=O)c1cc(-c2cccc3ccccc23)nc2ccccc12)NC1CCS(=O)(=O)C1 (configuration not stated) | ? | ? | 50µM* | -25% | -11% | 79µM*
CC(=O)c1cccc(NC(=O)COC(=O)c2ccc(S(C)(=O)=O)c([N+](=O)[O-])c2)c1 | -15% | ? | 10% | 79µM* | -5% | -24%[57.1 µM]
Cc1ccc(S(=O)(=O)N(CC(O)Cn2c3ccccc3c3ccccc32)c2cccc(C(N)=O)c2)cc1 (configuration not stated) | -27% | -22% | 0% | -8% | -10% | .
COc1ccc(Nc2nn3c(=O)c4cc5c(cc4nc3s2)OCO5)c(OC)c1 | 9% | 34% | 3.5µM* | ? | -5% | .
CCOc1ccc(NC(=O)NNC(=O)c2cc3ccccc3cc2O)cc1 | -12% | 79µM* | ? | 8% | -44% | -6%
CCCCCCNc1ccc(/C=C/c2ccnc3ccccc23)cc1 | -17% | 8% | . | . | -22% | .
COC(=O)c1sc2nc(C)cc(C)c2c1N | -17% | 3% | 1% | -8% | -2% | -6%
Cn1cc(NC(=O)c2cc(NC(=O)c3cc(NC=O)cn3C)cn2C)cc1C(=O)NCCC(=N)N | . | . | 14µM* | . | 0.79µM* | .
Cc1ccc2c(c1)C(c1ccccc1)N(C(=O)COc1ccc(Cl)cc1Cl)CC(=O)N2 (configuration not stated) | 2% | 1% | -24% | -21% | -10% | .
NC(=O)c1c(NC(=O)CN2CCN(S(=O)(=O)c3ccccc3)CC2)sc2c1CCC2 | -12% | 13µM* | . | ? | ? | ?
O=C(CCn1c(=O)c2sccc2n(Cc2ccccc2F)c1=O)NCc1ccc2c(c1)OCO2 | 3% | 2% | 0% | -17% | -17% | .
O=C(O)c1ccc2c3n(nc2c1)-c1ccc(Cl)cc1CO3 | -20% | 16µM* | 20µM* | 4% | 32µM* | -17%
Cc1nc2ccccc2c(C)c1CC(=O)N(C)CC(=O)Nc1cccc(F)c1 | -9% | ? | . | -11% | -13% | -13%
O=S(=O)(c1ccc2ccccc2c1)N1CCCCCC1 | -6% | 90% | -27% | -8% | 4% | 3%[57.1 µM]
CCOc1ccc(-c2cccc(NS(=O)(=O)c3c(C)cc(C)cc3C)c2)nn1 | -16% | -5% | 1% | -5% | -16%[60.1 µM] | .
COc1cn(CC(=O)Nc2ccccc2)c(CN2CCCCC2)cc1=O | 24% | 15% | -12% | -10% | 0%[60.1 µM] | .
